ChEMBL document CHEMBL3988442, “University of Dundee, Small-Polar-MMV Screening Library” (2021)

Biological target: AMP-activated protein kinase, AMPK (Homo sapiens) (UniProt P54646+O43741+P54619+Q9UGJ0+Q9Y478+Q13131+Q9UGI9)
Assay: AMP-dependent Kinase enzyme assay. An in vitro enzyme assay that detects ADP turnover that is directly proportional to AMPK activity. This uses naive AMPK that is activated during the assay with MK-8722
Assay type: functional
Parameters: scale not given: direction of the effect not stated beside the values
Conditions: 30 µM

SMILES | Percent Effect
COCC(NC(=O)c1cc(NC(C)=O)ccc1Cl)c1ccccn1 (stereo not given) | 1.62%
FC(F)(F)c1cc(C2CCCN(Cc3ccncc3)C2)n[nH]1 (stereo not given) | 3.39%
CC(C)N1CCCC(CNC(=O)CN(C)S(=O)(=O)c2ccccc2)C1 (stereo not given) | -1.71%
Cc1ccccc1N1CCCN(C(=O)CCc2nncn2C)CC1 | -4.54%
CC(C)(CNC(=O)c1ccc(Cl)o1)NC(=O)OC(C)(C)C | -2.97%
CCOc1ccc(CN2CCOCC2c2[nH]ncc2C)cc1CO (stereo not given) | 22.7%
CCC[C@@H]1CN(Cc2cnc(-c3cccs3)nc2)C[C@H]1C(=O)O | -8.24%
CC(C)c1ocnc1C(=O)Nc1cccc(Cn2ccccc2=O)c1 | 8.27%
NC(=O)C(NC1CCN(Cc2ccc(F)cc2)CC1)c1ccccc1 (stereo not given) | -4.88%
O=C1CN(C(=O)CC2c3ccccc3CCc3ccccc32)CCN1 | 30.9%
CCOc1ccccc1CN(C)C(C)c1nc(-c2cccnc2)no1 (stereo not given) | 1.83%
CN(C)c1ccc(C(=O)Nc2ccn(CCc3ccncc3)n2)cc1 | 10.3%
CCC(=O)N1CCC(c2ncc(C(=O)Nc3ccccc3)c(C)n2)C1 (stereo not given) | 8.33%
CC(=O)Nc1ccc(CNC(=O)CNCc2nnc(C)o2)cc1 | -8.94%
O=C(NCc1nncn1C1CC1)c1cccnc1Oc1ccccc1 | 1.39%
CN1CCc2nc(C3CCCN(S(=O)(=O)c4ccccc4)C3)ncc2C1 (stereo not given) | 6.25%
CSc1ccc(OCCN2CCNC(=O)C2C)cc1 (stereo not given) | 6.4%
Cc1cc(N2CCC3(CCCN(CCO)C3=O)C2)nc(C)c1C#N (stereo not given) | 14.2%
Cc1cccc(C(C)C)c1NC(=O)NCCN(C(C)C)C(C)C | 15.2%
CC(O)C1CCN(C(=O)CCOc2ccccc2F)CC1 (stereo not given) | 4.43%

SMILES | Percent Effect
Cc1ccc(CNC(C)(C)c2noc(C(C)(C)C)n2)o1 | 0.8%
COc1ccc(Br)cc1S(=O)(=O)N(C)Cc1ccc(N(C)C)cc1 | -1.52%
N#Cc1cccnc1NCc1cccnc1N1CCCCC1 | 7.89%
CN(CCNC(=O)Nc1cnn(C)c1)Cc1ccc(F)cc1 | 0.603%
CCN(CC)S(=O)(=O)NC1CCN(c2ccc(OC)cc2)CC1 | 9.49%
Cc1cc(C(=O)NCCN2CCCCCC2)nn1C(C)(C)C | 4.2%
CN1CCN(CCCOc2ccccc2CN2C[C@H]3CC[C@H]2C3)CC1 | -5.02%
CCc1oc(C(=O)NC(C)c2ncn[nH]2)cc1CN1CCCC1 (stereo not given) | -1.83%
CCc1noc(C)c1C(=O)N1CCC2(CCCN(CC(C)(C)C)C2=O)C1 (stereo not given) | 7.67%
Cc1cnn(CCNCC(=O)N2CCN(c3ccccn3)CC2)c1 | -14.7%
CC(=O)NCc1ccc(C(=O)N2CCCc3c(F)ccc(C)c32)o1 | 0.928%
Cc1ccc(-c2cc(CS(=O)(=O)NC3CCCNC3=O)on2)cc1 (stereo not given) | 5.82%
Cc1ccc(S(=O)(=O)Cc2nsc(N(C)C)n2)c(C)c1 | -0.477%
c1csc(CN2CCCN(c3ccc(Cn4ccnc4)cn3)CC2)c1 | -2.96%
COc1ccc2c(c1)CCCC2CC(=O)NCC(=O)O (stereo not given) | 3.73%
CC(C(=O)N1CCC(c2[nH]ncc2-c2ccccc2)CC1)n1cncn1 (stereo not given) | -1.59%
CCn1cnnc1CCNC(=O)CCNC(=O)c1ccccc1F | -0.474%
CCCN1CCC(N2CCC(Cn3cc(CC(C)O)nn3)CC2)CC1 (stereo not given) | -7.12%
CCOCC(=O)N1CCC(C)(c2nccs2)CC1 | 6.62%
Cc1ccccc1C(NC(=O)CCCS(C)(=O)=O)C(C)(C)C (stereo not given) | 7.1%
